Values without a mark were called inactive. The source made the active and inactive calls.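 The calls were made as follows, unless noted: active = mean inhibition over 43.08%, the solvent-only control mean plus 3 SD; inactive = the rest.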
Tests used:
[1] = target: Nuclear receptor coactivator 3 (Homo sapiens) (UniProt Q9Y6Q9); experiment: NCOA3 GAL4-fusion reporter inhibition – cell-based, luminescence, quadruplicate, confirmation (AID 588792); conditions: HEK293 GAL4-SRC3 luciferase reporter, at 3.6 µM, hits give high values;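 also: 0% = DMSO treated cells and 100% = gossypol at 36 µM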
Sequence of Nuclear receptor coactivator 3 (Homo sapiens) (Q9Y6Q9 whole entry, looked up, the tested form may be a part): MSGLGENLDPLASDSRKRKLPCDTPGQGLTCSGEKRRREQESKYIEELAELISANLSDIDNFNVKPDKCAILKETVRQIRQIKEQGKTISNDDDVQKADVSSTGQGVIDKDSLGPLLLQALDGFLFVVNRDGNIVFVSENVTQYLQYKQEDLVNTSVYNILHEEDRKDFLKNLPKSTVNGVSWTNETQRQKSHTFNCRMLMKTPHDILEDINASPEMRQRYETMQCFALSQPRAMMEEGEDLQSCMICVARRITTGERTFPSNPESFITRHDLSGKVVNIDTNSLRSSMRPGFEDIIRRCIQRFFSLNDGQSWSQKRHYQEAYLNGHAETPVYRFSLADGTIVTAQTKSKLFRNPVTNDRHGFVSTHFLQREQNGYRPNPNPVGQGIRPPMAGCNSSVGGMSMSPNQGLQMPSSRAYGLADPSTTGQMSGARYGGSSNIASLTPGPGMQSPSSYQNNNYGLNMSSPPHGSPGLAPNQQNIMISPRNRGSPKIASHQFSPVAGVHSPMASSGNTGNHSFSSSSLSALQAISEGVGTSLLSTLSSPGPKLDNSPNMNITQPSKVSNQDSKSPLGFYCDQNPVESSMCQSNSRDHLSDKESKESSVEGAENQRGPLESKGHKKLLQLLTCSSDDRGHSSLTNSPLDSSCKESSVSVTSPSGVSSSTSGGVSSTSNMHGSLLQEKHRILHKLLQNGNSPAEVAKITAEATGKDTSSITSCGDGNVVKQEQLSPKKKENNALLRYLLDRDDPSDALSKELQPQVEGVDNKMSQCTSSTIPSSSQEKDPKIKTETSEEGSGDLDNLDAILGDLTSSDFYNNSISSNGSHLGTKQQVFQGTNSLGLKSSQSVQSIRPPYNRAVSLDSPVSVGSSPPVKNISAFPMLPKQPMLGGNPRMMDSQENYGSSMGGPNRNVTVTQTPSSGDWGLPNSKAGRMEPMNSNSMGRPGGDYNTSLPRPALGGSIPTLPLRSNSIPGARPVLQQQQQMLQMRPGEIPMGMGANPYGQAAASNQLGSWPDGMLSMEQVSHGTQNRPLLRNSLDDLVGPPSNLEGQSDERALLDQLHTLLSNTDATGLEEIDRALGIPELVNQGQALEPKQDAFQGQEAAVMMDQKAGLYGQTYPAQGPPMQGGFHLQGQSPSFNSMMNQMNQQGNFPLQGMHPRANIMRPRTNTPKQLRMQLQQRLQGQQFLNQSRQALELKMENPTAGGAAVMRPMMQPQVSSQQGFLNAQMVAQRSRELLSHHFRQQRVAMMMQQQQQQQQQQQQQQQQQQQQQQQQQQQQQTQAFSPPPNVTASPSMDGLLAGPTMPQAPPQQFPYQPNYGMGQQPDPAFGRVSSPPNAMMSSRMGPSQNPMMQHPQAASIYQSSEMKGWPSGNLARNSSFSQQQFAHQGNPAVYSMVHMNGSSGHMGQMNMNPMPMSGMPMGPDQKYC

[2] = test system: transactivating tegument protein VP16 (Human herpesvirus 1), Gal4-VP16 luciferase reporter; experiment: repression of VP16-driven luciferase reporter – cell-based, luminescence, high throughput, counter-screen for SRC3 inhibitor project (AID 588794; in the data active = inhibition above about 30%); conditions: mammalian cells, at 3.6 µM, hits give high values
[3] = target: Nuclear receptor coactivator 1 (Homo sapiens) (UniProt Q15788); experiment: NCOA1 GAL4-fusion reporter inhibition – cell-based, luminescence, quadruplicate, confirmation (AID 588820;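 active = mean inhibition above 46.68%, the untreated control wells mean plus 3 SD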;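 also: 0% = DMSO wells and 100% = gossypol 36 µM treated wells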); conditions: HEK293 GAL4-SRC1 luciferase reporter, at 3.6 µM, hits give high values
Sequence of Nuclear receptor coactivator 1 (Homo sapiens) (Q15788 whole entry, looked up, the tested form may be a part): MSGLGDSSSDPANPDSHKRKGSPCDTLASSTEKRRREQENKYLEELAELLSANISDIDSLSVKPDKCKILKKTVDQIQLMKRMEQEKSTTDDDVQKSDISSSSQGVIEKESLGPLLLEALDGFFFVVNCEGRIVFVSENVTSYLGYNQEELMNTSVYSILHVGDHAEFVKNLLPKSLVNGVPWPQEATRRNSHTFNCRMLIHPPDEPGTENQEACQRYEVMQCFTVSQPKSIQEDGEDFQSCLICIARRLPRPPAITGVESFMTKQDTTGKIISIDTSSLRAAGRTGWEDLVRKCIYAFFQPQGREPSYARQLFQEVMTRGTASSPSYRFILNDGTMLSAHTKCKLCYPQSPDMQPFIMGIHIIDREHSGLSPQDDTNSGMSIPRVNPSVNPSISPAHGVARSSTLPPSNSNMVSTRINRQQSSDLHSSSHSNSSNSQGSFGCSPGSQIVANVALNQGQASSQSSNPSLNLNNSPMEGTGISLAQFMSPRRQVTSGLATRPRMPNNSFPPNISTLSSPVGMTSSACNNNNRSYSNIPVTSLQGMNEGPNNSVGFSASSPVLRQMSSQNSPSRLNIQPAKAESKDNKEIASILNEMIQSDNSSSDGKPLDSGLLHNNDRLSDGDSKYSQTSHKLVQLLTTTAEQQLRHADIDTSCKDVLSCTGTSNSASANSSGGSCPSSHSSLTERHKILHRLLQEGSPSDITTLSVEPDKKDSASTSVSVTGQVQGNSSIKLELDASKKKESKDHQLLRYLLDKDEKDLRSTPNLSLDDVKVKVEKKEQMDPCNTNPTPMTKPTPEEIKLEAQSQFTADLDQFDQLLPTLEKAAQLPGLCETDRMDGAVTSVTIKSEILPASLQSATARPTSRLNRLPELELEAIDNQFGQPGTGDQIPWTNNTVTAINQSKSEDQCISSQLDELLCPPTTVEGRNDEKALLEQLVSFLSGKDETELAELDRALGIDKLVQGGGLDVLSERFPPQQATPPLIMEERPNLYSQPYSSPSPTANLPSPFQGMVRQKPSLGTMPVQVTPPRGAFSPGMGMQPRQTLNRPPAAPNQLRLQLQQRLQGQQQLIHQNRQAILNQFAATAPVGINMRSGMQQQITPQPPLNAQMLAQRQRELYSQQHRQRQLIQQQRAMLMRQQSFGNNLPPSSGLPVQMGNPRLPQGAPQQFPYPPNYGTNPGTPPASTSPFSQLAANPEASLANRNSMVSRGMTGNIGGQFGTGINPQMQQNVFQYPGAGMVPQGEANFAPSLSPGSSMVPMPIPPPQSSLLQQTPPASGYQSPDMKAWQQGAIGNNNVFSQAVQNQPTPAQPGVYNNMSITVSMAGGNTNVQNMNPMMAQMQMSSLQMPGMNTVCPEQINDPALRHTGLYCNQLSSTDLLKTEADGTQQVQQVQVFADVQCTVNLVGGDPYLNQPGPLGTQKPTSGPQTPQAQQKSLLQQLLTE

[4] = repression of VP16-driven luciferase reporter – cell-based, luminescence, high throughput, counter-screen for SRC1 inhibitor project (AID 588824; in the data active = inhibition above about 25%); conditions: cell-based VP16 transactivation luciferase luminescence; at 3.6 µM; hits give high values

Structure (SMILES)	inhibition [1]	inhibition [2]	inhibition [3]	inhibition [4]
Cc1cc(C)n(-c2ccc(C(=O)Nc3cccc(S(=O)(=O)N(C)C)c3)cc2)n1	-2.01%	18.6%	–	–
CCc1nc(Nc2ccc3nccnc3c2)c2oc3ccccc3c2n1	5.99%	13.6%	–	–
O=C(NNC(=S)NCc1ccccc1)c1ccc2c(c1)OCO2	-11.1%	-11.7%	–	–
CCOC(=O)C(=O)NNc1ccc(C)cc1	-7.17%	4.76%	–	–
COc1ccc(-n2c(-c3ccc(Br)cc3)c[n+]3c2SC(C)C3)cc1 (stereo unspecified)	12.5%	23.3%	–	–
COc1ccc(OC)c(NC(=O)c2cccc(N3C(=O)C4C5C=CC(C6CC56)C4C3=O)c2)c1 (stereo unspecified)	-11.6%	7.26%	–	–
CC(C)OC(=O)c1sc2nc(-c3ccccc3)ccc2c1N	23.7%	-2.61%	–	–
COc1cccc(-c2csc3ncnc(Sc4nnnn4C)c23)c1	5.54%	21.9%	–	–
COc1ccccc1NS(=O)(=O)c1cc(NC(=O)c2ccc(Cl)nc2)ccc1Cl	9.43%	30.7% (active)	–	–
O=C(c1ccc(S(=O)(=O)Nc2cccc(C(F)(F)F)c2)cc1)N1CCC1	-2.7%	-5.66%	–	–
Cc1ccc(S(=O)(=O)NCCC(=O)Nc2ccncc2)cc1C	-1.9%	-0.54%	–	–
COc1ccc(-c2nc3c(c(SCC(=O)N4CCOCC4)n2)Cc2c(CO)cnc(C)c2O3)cc1	5.29%	-10.4%	–	–
NC(=O)c1sc2nc3c(c(-c4ccco4)c2c1N)CCCC3	59.8% (active)	32.4% (active)	–	–
COC(=O)c1c(C)oc2ccc(N(C(=O)c3ccncc3)S(=O)(=O)c3ccc(C)cc3C)cc12	1.85%	36.2% (active)	-7%	27.3% (active)
Cc1cc(C(=O)COC(=O)c2cccc(NS(C)(=O)=O)c2)c(C)n1CC1CCCO1 (stereo unspecified)	19.3%	-22.1%	-46.9%	-54.4%
CC1CCN(Cc2c(C(=O)N/N=C/c3ccccc3O)nnn2-c2nonc2N)CC1	57.7% (active)	41.1% (active)	64.4% (active)	56.8% (active)
COc1ccc(NS(=O)(=O)c2ccc(NC(=O)c3ccc(N(C)S(C)(=O)=O)cc3)cc2)c(OC)c1	12.3%	37% (active)	-6.59%	36.6% (active)
CCSCCc1nnc(NC(=O)Nc2cccc(C(F)(F)F)c2)s1	47.7% (active)	43.8% (active)	45.9%	28.4% (active)
COc1cccc(/C=N/NC(=O)C(=O)Nc2ccccc2OC(F)(F)C(F)F)c1O	36.3%	38% (active)	33.3%	23.4%
CC1(C)CCSC(/C=C/c2ccccc2)=N1	62.4% (active)	45.5% (active)	46.1%	39.8% (active)
COc1ccc(C(=O)Cn2c(C(C)=O)nc3ccccc32)cc1	-0.47%	-3.82%	-13.6%	-8.2%
O=C(CCl)N1N=C(c2ccco2)CC1c1cccs1 (stereo unspecified)	55.1% (active)	31.6% (active)	15.3%	21.7%
O=C(N/N=C/c1cc([N+](=O)[O-])ccc1O)c1cccc(N2CCCC2=O)c1	15.9%	14.3%	34.5%	4.04%
CCc1ccc2[nH]c3nc(N/N=C/c4cccc(O)c4)nnc3c2c1	37.2%	64.4% (active)	22.6%	59.5% (active)
COc1cccc(/C=N/NC(=O)c2cc(-c3cccn3C)n[nH]2)c1O	41.2%	35.7% (active)	37.6%	35.6% (active)
COc1ccc(C)cc1N=Nc1ccc(O)c2ncccc12	9.14%	-10.3%	-18.4%	0.73%
O=[N+]([O-])c1ccc(O)c(/C=N/Nc2ccccn2)c1	56.8% (active)	41.6% (active)	60.6% (active)	37.1% (active)
COc1ccc(-c2csc(NC(=O)C3CCN(c4ncnc5sc(C)c(C)c45)CC3)n2)cc1OC	24.1%	58.1% (active)	23.8%	52.6% (active)
